According to ChEMBL document CHEMBL3988442, “University of Dundee, Small-Polar-MMV Screening Library” (2021):
Where “and” joins values, the source holds several entries; their conditions need not be identical. Equal entries are not always repeated. For some of these results: Measured potencies and affinities stand elsewhere.

Tests used:
[1] = molecular target: T1, Methionyl-tRNA synthetase, putative (Leishmania donovani (strain BPK282A1)) (UniProt E9BF75); test: Leishmania donovani Methionine tRNA synthetase (LdMetRS):v7. Dose response assay; format: functional; parameters: conc 80 nM, time 150 minutes
T1 sequence (whole entry): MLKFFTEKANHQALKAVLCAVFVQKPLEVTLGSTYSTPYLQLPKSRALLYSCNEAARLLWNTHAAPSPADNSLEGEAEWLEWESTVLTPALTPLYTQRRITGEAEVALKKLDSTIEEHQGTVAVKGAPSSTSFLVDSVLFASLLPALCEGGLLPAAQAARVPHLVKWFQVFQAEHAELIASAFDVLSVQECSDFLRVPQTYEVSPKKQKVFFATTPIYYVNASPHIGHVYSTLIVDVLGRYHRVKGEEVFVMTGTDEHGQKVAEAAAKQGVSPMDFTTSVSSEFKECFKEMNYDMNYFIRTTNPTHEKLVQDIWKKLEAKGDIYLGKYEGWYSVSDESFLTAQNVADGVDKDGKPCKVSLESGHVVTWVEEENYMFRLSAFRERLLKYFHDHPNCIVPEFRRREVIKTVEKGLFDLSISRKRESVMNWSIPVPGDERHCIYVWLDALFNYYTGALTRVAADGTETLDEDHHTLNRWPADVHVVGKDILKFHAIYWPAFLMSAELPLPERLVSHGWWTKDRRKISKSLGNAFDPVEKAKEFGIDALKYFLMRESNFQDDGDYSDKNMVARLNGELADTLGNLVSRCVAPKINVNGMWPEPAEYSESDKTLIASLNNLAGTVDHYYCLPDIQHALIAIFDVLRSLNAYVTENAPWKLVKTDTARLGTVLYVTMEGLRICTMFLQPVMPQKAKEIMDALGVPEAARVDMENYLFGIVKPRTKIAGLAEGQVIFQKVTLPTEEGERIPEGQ

[2] = molecular target: Protein translocase subunit SecA (Escherichia coli (strain K12)) (UniProt P10408); test: Assay to Identify E. coli SecA ATPase Inhibitors; format: functional; parameters: scale not given: direction of the effect not stated beside the values; details: 30 µM
Sequence of Protein translocase subunit SecA (Escherichia coli (strain K12)) (P10408 whole entry): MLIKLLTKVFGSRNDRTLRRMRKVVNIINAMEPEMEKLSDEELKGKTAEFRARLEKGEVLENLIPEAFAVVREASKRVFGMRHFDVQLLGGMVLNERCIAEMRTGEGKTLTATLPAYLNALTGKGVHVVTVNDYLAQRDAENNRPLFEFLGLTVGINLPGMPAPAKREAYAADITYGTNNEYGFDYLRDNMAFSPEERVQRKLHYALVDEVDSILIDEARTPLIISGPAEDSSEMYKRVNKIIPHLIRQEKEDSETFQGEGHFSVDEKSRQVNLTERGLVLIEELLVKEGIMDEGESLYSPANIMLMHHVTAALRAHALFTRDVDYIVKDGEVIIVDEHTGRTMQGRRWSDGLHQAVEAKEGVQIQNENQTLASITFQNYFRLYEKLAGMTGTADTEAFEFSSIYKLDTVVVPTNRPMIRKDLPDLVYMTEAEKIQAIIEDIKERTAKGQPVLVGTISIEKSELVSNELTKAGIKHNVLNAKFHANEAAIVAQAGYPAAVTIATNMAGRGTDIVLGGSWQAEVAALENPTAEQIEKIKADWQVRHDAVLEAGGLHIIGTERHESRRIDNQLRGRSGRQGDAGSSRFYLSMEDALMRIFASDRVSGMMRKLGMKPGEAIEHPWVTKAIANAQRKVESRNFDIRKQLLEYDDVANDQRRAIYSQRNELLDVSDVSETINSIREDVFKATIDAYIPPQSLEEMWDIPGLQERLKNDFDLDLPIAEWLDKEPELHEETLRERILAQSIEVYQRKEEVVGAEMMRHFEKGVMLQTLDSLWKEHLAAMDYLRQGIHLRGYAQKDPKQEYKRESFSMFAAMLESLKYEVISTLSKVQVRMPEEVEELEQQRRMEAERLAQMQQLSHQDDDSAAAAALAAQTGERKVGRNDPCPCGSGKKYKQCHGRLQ

[3] = molecular target: T2, Ubiquitin-activating enzyme e1, putative (Leishmania donovani (strain BPK282A1)) (UniProt E9BSI1); test: Leishmania donovani Ubiquitin Activating Enzyme (LdE1); format: functional; parameters: scale not given: direction of the effect not stated beside the values; details: 30 µM
T2 sequence (whole entry): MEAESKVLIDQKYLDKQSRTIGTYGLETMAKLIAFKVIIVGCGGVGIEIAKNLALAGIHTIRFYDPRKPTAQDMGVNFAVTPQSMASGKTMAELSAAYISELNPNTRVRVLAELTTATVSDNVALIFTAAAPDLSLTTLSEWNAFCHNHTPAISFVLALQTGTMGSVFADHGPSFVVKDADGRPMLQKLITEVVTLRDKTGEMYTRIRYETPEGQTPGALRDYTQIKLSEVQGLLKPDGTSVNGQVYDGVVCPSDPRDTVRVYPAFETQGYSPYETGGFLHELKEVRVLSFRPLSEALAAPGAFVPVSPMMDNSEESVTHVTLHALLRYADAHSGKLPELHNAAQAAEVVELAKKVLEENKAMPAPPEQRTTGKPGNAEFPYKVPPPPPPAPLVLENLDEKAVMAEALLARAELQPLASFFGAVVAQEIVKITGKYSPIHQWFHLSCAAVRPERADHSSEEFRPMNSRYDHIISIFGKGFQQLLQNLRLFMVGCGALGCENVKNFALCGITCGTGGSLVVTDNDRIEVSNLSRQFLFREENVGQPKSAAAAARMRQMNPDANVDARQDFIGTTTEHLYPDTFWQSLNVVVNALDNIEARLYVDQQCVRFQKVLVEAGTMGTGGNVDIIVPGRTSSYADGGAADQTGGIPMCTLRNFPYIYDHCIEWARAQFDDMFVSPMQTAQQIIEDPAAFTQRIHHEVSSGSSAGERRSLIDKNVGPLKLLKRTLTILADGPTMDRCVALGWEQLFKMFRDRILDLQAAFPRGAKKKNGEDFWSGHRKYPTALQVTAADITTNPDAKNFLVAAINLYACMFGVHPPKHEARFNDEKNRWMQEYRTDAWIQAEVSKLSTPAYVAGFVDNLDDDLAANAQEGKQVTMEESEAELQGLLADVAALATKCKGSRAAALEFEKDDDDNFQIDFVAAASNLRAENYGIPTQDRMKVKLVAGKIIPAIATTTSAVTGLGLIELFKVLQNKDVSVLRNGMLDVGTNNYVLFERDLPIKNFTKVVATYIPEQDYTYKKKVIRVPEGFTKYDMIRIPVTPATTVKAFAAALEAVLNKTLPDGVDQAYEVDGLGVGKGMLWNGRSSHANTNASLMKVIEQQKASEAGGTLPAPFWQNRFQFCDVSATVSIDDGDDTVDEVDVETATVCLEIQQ

[4] = molecular target: AMP-activated protein kinase, AMPK (Homo sapiens) (UniProt P54646+O43741+P54619+Q9UGJ0+Q9Y478+Q13131+Q9UGI9); test: AMP-dependent Kinase enzyme assay. An in vitro enzyme assay that detects ADP turnover that is directly proportional to AMPK activity. This uses naive AMPK that is activated during the assay with MK-8722; format: functional; parameters: scale not given: direction of the effect not stated beside the values; details: 30 µM
[5] = molecular target: Sialic acid-binding Ig-like lectin 9 (Homo sapiens) (UniProt Q9Y336); test: Hs-Siglec9 ALPHAscreen SOP 20170721; parameters: scale not given: direction of the effect not stated beside the values; details: 10 µM
Sequence of Sialic acid-binding Ig-like lectin 9 (Homo sapiens) (Q9Y336 whole entry): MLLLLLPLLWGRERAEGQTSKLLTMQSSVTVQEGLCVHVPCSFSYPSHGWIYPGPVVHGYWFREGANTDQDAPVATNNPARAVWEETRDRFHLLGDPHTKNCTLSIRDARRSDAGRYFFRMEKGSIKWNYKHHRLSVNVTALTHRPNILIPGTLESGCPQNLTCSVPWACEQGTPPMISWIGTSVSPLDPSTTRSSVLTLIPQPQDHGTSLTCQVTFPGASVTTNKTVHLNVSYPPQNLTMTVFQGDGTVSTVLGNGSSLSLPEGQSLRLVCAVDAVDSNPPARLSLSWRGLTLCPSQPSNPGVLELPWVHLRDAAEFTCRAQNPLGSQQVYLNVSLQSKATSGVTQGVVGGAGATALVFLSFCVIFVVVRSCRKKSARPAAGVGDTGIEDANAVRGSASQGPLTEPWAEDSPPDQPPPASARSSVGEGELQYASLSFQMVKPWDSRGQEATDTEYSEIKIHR

[6] = tested on: Trypanosoma cruzi; test: Trypanosoma cruzi phosphomannomutase and mannose-1-phosphate guanylyltransferase assay; format: functional; parameters: scale not given: direction of the effect not stated beside the values; details: 10 µM
[7] = molecular target: T3, Arginase-2, mitochondrial (Homo sapiens) (UniProt P78540); test: in vitro enzyme assay to detect the production of urea directly proportional to the activity of Arginase II; format: functional; parameters: scale not given: in the data most compounds retested in dose-response had high values
T3 sequence (whole entry): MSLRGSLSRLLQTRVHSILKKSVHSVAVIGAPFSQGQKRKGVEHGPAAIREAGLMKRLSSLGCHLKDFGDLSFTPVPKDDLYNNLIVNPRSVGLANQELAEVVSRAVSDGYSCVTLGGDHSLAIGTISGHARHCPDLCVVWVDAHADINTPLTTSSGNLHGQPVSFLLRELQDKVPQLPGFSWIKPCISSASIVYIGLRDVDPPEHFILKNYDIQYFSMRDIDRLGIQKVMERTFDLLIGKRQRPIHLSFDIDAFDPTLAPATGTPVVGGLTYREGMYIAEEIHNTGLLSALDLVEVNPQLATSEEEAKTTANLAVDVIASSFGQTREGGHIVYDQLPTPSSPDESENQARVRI

[8] = molecular target: T4, Proteasome subunit beta (Trypanosoma cruzi) (UniProt O96673); test: Trypanosoma cruzi proteasome chymotrypsin-like activity (TcProtChymo) assay.; format: functional; parameters: scale not given: in the data most compounds retested in dose-response had high values; details: 9.37 µM
T4 sequence (whole entry): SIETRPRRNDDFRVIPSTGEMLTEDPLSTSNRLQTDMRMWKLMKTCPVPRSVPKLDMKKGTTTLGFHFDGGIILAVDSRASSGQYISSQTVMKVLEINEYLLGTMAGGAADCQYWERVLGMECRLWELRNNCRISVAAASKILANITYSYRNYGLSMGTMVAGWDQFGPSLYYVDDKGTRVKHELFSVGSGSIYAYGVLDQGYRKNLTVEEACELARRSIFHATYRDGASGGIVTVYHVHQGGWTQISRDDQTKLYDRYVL

[9] = species: Homo sapiens; test: To identify inhibition of the IFN signalling (Jak-Stat) pathway via expression of an eGFP reporter gene under the control of an IFN-stimulated response element (ISRE) containing MxA promoter.; format: functional; parameters: scale not given: direction of the effect not stated beside the values; details: 30 µM
[10] = molecular target: T5, Tyrosyl-tRNA synthetase, putative (Trypanosoma cruzi (strain CL Brener)) (UniProt Q4DSP6); test: Trypanosoma cruzi tyrosyl tRNA synthetase (TcYRS) _High Tyrosine SOP; format: functional; parameters: scale not given: in the data most compounds retested in dose-response had high values; details: 30 µM
T5 sequence (whole entry): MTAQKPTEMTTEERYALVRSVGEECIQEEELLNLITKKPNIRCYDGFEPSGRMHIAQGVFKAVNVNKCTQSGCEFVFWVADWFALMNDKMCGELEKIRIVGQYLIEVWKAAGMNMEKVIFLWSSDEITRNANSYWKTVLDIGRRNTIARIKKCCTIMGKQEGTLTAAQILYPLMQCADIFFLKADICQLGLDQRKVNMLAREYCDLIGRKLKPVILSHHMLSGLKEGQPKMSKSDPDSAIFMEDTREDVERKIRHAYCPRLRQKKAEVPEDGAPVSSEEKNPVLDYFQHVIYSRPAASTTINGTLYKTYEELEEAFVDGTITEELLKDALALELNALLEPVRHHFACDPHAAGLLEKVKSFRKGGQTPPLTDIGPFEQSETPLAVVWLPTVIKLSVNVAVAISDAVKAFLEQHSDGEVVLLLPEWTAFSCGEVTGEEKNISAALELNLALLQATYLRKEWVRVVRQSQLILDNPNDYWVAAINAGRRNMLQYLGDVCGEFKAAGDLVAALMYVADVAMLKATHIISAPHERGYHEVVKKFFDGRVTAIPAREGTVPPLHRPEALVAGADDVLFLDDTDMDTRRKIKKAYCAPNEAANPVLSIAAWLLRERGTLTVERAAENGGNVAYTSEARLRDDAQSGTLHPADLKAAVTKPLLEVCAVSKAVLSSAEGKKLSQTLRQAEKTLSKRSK

[11] = molecular target: T5, Tyrosyl-tRNA synthetase, putative (Trypanosoma cruzi (strain CL Brener)); test: Trypanosoma cruzi tyrosyl tRNA synthetase (TcYRS) SOP; format: functional; parameters: scale not given: direction of the effect not stated beside the values; details: 30 µM
[12] = molecular target: Chromo domain-containing protein 1 (Saccharomyces cerevisiae (strain ATCC 204508 / S288c) (Baker's yeast)) (UniProt P32657); test: ScCHD-1 Enzyme Inhibition Assay; format: functional; parameters: scale not given: in the data most compounds retested in dose-response had high values; details: 30 µM
Sequence of Chromo domain-containing protein 1 (Saccharomyces cerevisiae (strain ATCC 204508 / S288c) (Baker's yeast)) (P32657 whole entry, the tested form may be a part): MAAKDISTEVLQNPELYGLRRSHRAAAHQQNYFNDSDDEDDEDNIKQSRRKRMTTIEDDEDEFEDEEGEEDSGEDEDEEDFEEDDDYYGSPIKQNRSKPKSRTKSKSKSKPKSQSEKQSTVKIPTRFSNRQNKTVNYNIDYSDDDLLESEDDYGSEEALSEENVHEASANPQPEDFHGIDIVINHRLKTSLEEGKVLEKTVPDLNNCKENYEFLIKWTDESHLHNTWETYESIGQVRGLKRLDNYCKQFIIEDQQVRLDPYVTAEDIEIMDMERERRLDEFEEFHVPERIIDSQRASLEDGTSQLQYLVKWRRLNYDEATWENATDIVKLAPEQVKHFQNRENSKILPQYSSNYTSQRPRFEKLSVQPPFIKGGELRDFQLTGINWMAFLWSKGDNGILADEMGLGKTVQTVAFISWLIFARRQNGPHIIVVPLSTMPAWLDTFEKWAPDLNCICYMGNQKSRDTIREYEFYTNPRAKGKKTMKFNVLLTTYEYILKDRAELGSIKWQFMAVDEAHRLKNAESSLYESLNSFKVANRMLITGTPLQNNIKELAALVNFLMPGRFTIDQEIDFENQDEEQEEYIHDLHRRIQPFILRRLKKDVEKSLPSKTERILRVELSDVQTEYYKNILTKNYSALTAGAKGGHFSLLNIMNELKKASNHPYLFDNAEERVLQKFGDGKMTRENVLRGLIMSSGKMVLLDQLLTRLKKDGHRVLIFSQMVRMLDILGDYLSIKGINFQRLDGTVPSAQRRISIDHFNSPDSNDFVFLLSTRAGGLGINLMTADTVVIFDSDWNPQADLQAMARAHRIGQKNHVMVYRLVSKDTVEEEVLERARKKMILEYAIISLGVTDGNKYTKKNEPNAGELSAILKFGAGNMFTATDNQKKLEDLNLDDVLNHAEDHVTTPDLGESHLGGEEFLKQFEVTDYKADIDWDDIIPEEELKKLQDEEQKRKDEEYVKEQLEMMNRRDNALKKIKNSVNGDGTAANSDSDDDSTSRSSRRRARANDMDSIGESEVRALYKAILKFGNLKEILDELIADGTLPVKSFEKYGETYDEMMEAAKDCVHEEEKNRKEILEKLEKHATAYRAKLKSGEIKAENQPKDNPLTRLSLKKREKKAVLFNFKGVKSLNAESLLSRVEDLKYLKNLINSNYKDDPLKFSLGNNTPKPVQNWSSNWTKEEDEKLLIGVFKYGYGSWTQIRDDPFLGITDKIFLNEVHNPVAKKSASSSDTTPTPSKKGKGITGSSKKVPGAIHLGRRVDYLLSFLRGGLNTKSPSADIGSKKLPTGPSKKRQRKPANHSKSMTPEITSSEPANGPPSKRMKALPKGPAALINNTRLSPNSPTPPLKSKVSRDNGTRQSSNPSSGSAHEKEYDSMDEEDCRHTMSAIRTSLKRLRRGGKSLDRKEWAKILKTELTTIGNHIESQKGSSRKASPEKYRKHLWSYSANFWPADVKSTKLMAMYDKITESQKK

[13] = tested on: N/A; test: Trypanosoma cruzi proteasome luciferase counter-screen; format: functional; parameters: scale not given: direction of the effect not stated beside the values; details: 9.37 µM

SMILES	PXC50 ([1]; MAX_EFFECT 19.47743468)	PXC50 ([1]; MAX_EFFECT 35.38732394)	Percent Effect [2]	Percent Effect [3]	Percent Effect [4]	Percent Effect [5]	Percent Effect [6]	Percent Effect ([7]; 33.3 µM)	Percent Effect [8]	Percent Effect [9]	Percent Effect [10]	Percent Effect [11]	Percent Effect [12]	Percent Effect ([7]; 30 µM)	Percent Effect [13]
c1ccc(C2CCN(c3cncc(-n4cccn4)n3)CC2)cc1	< 4	< 4	-1.56%	8.11%	3.62%	3.88%	1.17%	5.42%	14.1%	10%	9.9%	18.3%	-4.19%		
CN(Cc1cccnc1)C1CC2(CCN(c3ccccn3)CC2)C1			-2.7%	13.3%	11%	-6.68%	-5.12%	-1.17%	3.26%	27.4%	7.45%	16.7%	-5.79%	3.78%	
Cn1cc(CC2CCN(C(=O)NCCc3cccc(O)c3)C2)cn1 (centres undefined)			-1.93%	0%	11.8%	1.28%	-3.8%	-2.37%	11%	-12%	5.32%	7.79%	-2.6%	5.95%	
COc1cccc(C(=O)NCC(O)c2cccs2)c1 (centres undefined)			-3.69%	11%	7.67%	3.99%	6.46%	0%	34.1% and 33.9% and 40.3%	-9.23%	7.53%	17.5%	-3.59%		6.45% and 13%
CCCN1CCC(NC(=O)c2ccc(F)cc2I)CC1			-2.2%	18.1%	-6.61%	17.7%	2.23%	24.3%	12.5%	-17.1%	8.42%	15.4%	-5.41%	5.95%	
CCOc1cc(/C=C/c2ncc(C(=O)O)s2)ccc1O			-3.57%	11.4%	44.7%	0.0396%	-3.38%	4.95%	47.2% and 46.2% and 45.3%	7.54%	4.17%	7.59%	-20.7%		10.5% and 16.9%
CN(C)C(=O)CNC(=O)c1cc(Br)c2c(c1)OCCO2			-5.71%	8%	-2.43%	7.31%	4.58%	1.56%	21.6%	-10.2%	7.1%	18.5%	-4.33%	4.87%	
NC(=O)c1nc(COc2ccc3c(c2)OCO3)no1			2.5%	9.33%	10%	1.5%	-8.84%	-7.22%	45% and 40.2% and 44%	3.46%	2.12%	10.3%	-8.03%		21.3% and 24%
CCc1nc(CN2CCCN(C(=O)CCc3ccco3)CC2)cs1			-4.67%	8.86%	-0.445%	-5.08%	5.64%	-4.95%	56.6% and 53% and 44.8%	3.92%	7.29%	15.2%	-32.7%		0.501% and 5.84%
